# According to PMC5540273 (PLoS ONE, 2017):
# System: MAP4K2
# Conditions: concentration: 1 μM, replicates: in singlicate; n = 1
# 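Note: KINOMEscan kinase panel screen.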
row,Structure (SMILES),%Inh [%]
1,COc1ccc(-c2coc3ccc(-c4nnc(SCc5ccc(OC)c(C(F)(F)F)c5)o4)cc23)cc1,0
2,CC(C)c1nc(-c2cccc(NS(=O)(=O)c3c(F)cccc3F)c2F)c(-c2ccnc(Nc3ccc(N4CCOCC4)nc3)n2)s1 [GSK2008607],0
3,Cn1cc(-c2ccc3c(c2)CCN3C(=O)Cc2cccc(F)c2)c2c(N)ncnc21 [GSK2603358],18
4,COc1cc2c(cc1OCCN1CCNCC1)ncc1c3ccc(C#N)cc3[nH]c21,51
5,Cc1ccc(S(=O)(=O)Nc2ccc(Nc3nccc(Nc4cccc5[nH]ncc45)n3)cc2)cc1 [GSK581271],0
6,Cc1ccc(C)c(NC(=O)NC2CCN(c3ccnc(Nc4ccc(F)cc4)n3)C2)c1 (centres unmarked) [GSK1379720],0
7,CN1CCN(Cc2cccc(-c3ccc4c(Nc5ccc(Oc6ccccc6)cc5)ccnc4c3)c2)CC1 [GW578342],0
8,COc1cc(Nc2nccc(-c3c(-c4cccc(NC(=O)c5c(F)cccc5F)c4)nn4ccccc34)n2)cc(OC)c1OC [GSK323521],37
9,Cc1cccc(Nc2nc(N[C@H]3CCNC3)ncc2C(N)=O)c1.Cl [GSK2197149],88
10,Nc1n[nH]c2cnc(-c3ccccc3)cc12 [SB-642124],31
11,Cc1occc1-c1ncc(OC[C@@H](N)Cc2c[nH]c3ccccc23)cc1-c1ccc2[nH]nc(C)c2c1.O=C(O)C(F)(F)F [GSK682037],99.3
12,CSc1cccc2c(-c3ccncn3)c(-c3ccc(F)cc3)nn12 [GW514786],0
13,C[C@@H]1CC[C@@H](C(=O)Nc2ccccc2)CN1c1cc(-c2ccc3c(N)n[nH]c3c2)nc(N)n1 [GSK2286062],3
14,CN(C)Cc1ccc(-c2ccc3c(Nc4ccc(Oc5ccccn5)cc4)ccnc3c2)o1 [GW567148],5
15,COc1cc(Nc2ncc3c(C)nc(-c4cc5ccccc5[nH]4)n3n2)cc(OC)c1OC [GW869516],0
16,Cn1cc(-c2[nH]c3cc(NC(=O)[C@H](N)C4CCCCC4)cc4c3c2C=NNC4=O)cn1,97.3
17,FC(F)(F)c1ccc(/C=C/c2cncnc2Nc2ccc3[nH]c(Cc4ccccc4)nc3c2)cc1 [GW709199],0
18,CCCCc1nn2ncccc2c1-c1ccnc(Nc2ccc(N3CCN(C)CC3)cc2)n1 [GW684941],0
19,COCCOCCOc1cc2ncc3c4ccc(C#N)cc4[nH]c3c2cc1OC,11
20,COc1cccc(-c2ccc3c(NC(=O)C4CC4)n[nH]c3n2)c1 [SB-710903],0
21,COc1cc(Nc2nccc(N3CCC(NC(=O)c4cc5ccccc5s4)C3)n2)cc(OC)c1OC (centres unmarked) [GSK1379760],13
22,COC(=O)Nc1nc2cc(Oc3ccc(NC(=O)Nc4cc(C(F)(F)F)ccc4F)cn3)ccc2[nH]1.Cl.Cl [GW681170],0
23,COc1cc(Nc2nccc(N3CCC(NC(=O)Nc4cccc(C(C)=O)c4)C3)n2)cc(OC)c1OC (centres unmarked) [GSK1379753],8
24,c1ccc(-c2cnc3nccnn23)cc1 [AH20685],0
25,CN1CCN(CCCNc2nccc(-c3c(-c4ccc(F)cc4)nn4cc(C(F)(F)F)ccc34)n2)CC1 [GW621581],0

# System: MAP4K3
# Conditions: concentration: 1 μM, replicates: in singlicate; n = 1
row,Structure (SMILES),%Inh [%]
1,COc1ccc(Nc2nccc(NCCNC(=O)c3cc4ccccc4s3)n2)cc1 [GSK1379896],0
2,Clc1ccc(-c2nn3ncccc3c2-c2ccnc(Nc3ccc4c(c3)OCCO4)n2)cc1 [GW829116],0
3,O=C(Nc1cccc(-c2nn3ncccc3c2-c2ccnc(Nc3ccccc3)n2)c1)c1c(F)cccc1F [GSK198271],33
4,Nc1ncc(-c2ccc3nccc(-c4ccncc4)c3c2)cc1S(=O)(=O)N1CCOCC1 [GSK1627798],0
5,Cl.c1ccc(-c2ccc3c(Nc4ccc5[nH]ccc5c4)ccnc3c2)nc1 [GW440138],0
6,COc1cccc(C2=C(Nc3ccc(Cl)c(C(=O)O)c3)C(=O)NC2=O)c1 [SB-390769],0
7,O=C(Nc1n[nH]c2cc(-c3ccoc3)ccc12)C1CC1 [SB-738481],0
8,CCS(=O)(=O)c1ccc(OC)c(Nc2nccc(-c3c(-c4cccc(NC(=O)c5c(F)cccc5F)c4)nn4ncccc34)n2)c1 [GSK326180],22
9,CN(c1ccc(NC(=O)Nc2cc(C(F)(F)F)ccc2F)cc1)c1ccnc(Nc2ccc(S(N)(=O)=O)cc2)n1 [GW809893],96.8
10,Oc1cc(Nc2ccnc3cc(I)ccc23)ccc1F [GW552771],0
11,CC(=O)N1CCN(c2ccc(Nc3nccc(-c4sc(C(C)C)nc4-c4cccc(NS(=O)(=O)c5cccc(Cl)c5)c4)n3)cn2)CC1 [GSK1660437],10
12,Cn1cc(-c2ccc3c(c2)CCN3C(=O)Cc2cccc(Cl)c2)c2c(N)ncnc21 [GSK2606590],71
13,COc1ccc(-c2coc3ccc(-c4nnc(SCc5ccc(OC)c(C(F)(F)F)c5)o4)cc23)cc1,0
14,CC(C)c1nc(-c2cccc(NS(=O)(=O)c3c(F)cccc3F)c2F)c(-c2ccnc(Nc3ccc(N4CCOCC4)nc3)n2)s1 [GSK2008607],88
15,Cn1cc(-c2ccc3c(c2)CCN3C(=O)Cc2cccc(F)c2)c2c(N)ncnc21 [GSK2603358],64
16,COc1cc2c(cc1OCCN1CCNCC1)ncc1c3ccc(C#N)cc3[nH]c21,8
17,Cc1ccc(S(=O)(=O)Nc2ccc(Nc3nccc(Nc4cccc5[nH]ncc45)n3)cc2)cc1 [GSK581271],34
18,Cc1ccc(C)c(NC(=O)NC2CCN(c3ccnc(Nc4ccc(F)cc4)n3)C2)c1 (centres unmarked) [GSK1379720],0
19,CN1CCN(Cc2cccc(-c3ccc4c(Nc5ccc(Oc6ccccc6)cc5)ccnc4c3)c2)CC1 [GW578342],0

row,Structure (SMILES),%Inh [%]
1,COc1cc(Nc2nccc(-c3c(-c4cccc(NC(=O)c5c(F)cccc5F)c4)nn4ccccc34)n2)cc(OC)c1OC [GSK323521],71
2,Cc1cccc(Nc2nc(N[C@H]3CCNC3)ncc2C(N)=O)c1.Cl [GSK2197149],40
3,Nc1n[nH]c2cnc(-c3ccccc3)cc12 [SB-642124],3
4,Cc1occc1-c1ncc(OC[C@@H](N)Cc2c[nH]c3ccccc23)cc1-c1ccc2[nH]nc(C)c2c1.O=C(O)C(F)(F)F [GSK682037],99.4
5,CSc1cccc2c(-c3ccncn3)c(-c3ccc(F)cc3)nn12 [GW514786],0
6,C[C@@H]1CC[C@@H](C(=O)Nc2ccccc2)CN1c1cc(-c2ccc3c(N)n[nH]c3c2)nc(N)n1 [GSK2286062],0
7,CN(C)Cc1ccc(-c2ccc3c(Nc4ccc(Oc5ccccn5)cc4)ccnc3c2)o1 [GW567148],0
8,COc1cc(Nc2ncc3c(C)nc(-c4cc5ccccc5[nH]4)n3n2)cc(OC)c1OC [GW869516],0
9,Cn1cc(-c2[nH]c3cc(NC(=O)[C@H](N)C4CCCCC4)cc4c3c2C=NNC4=O)cn1,86
10,FC(F)(F)c1ccc(/C=C/c2cncnc2Nc2ccc3[nH]c(Cc4ccccc4)nc3c2)cc1 [GW709199],0
11,CCCCc1nn2ncccc2c1-c1ccnc(Nc2ccc(N3CCN(C)CC3)cc2)n1 [GW684941],12
12,COCCOCCOc1cc2ncc3c4ccc(C#N)cc4[nH]c3c2cc1OC,39
13,COc1cccc(-c2ccc3c(NC(=O)C4CC4)n[nH]c3n2)c1 [SB-710903],0
14,COc1cc(Nc2nccc(N3CCC(NC(=O)c4cc5ccccc5s4)C3)n2)cc(OC)c1OC (centres unmarked) [GSK1379760],8
15,COC(=O)Nc1nc2cc(Oc3ccc(NC(=O)Nc4cc(C(F)(F)F)ccc4F)cn3)ccc2[nH]1.Cl.Cl [GW681170],3
16,COc1cc(Nc2nccc(N3CCC(NC(=O)Nc4cccc(C(C)=O)c4)C3)n2)cc(OC)c1OC (centres unmarked) [GSK1379753],0
17,c1ccc(-c2cnc3nccnn23)cc1 [AH20685],0
18,CN1CCN(CCCNc2nccc(-c3c(-c4ccc(F)cc4)nn4cc(C(F)(F)F)ccc34)n2)CC1 [GW621581],30
